Results: the supplement of paper PMC9694430

Columns and labels:
Assay in all cases: thermal shift delta Tm vs DMSO control; higher = stronger stabilization (binding)
Details in all cases: 12.5 µM; protein concentration 2 µM
[1] = test system: LOC_OS01G01410-cb001
Procedure, shortened: (§1)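 Purified, E. coli-expressed rice kinase domain constructs were tested by differential scanning fluorimetry in 96-well plates: 19.5 μl of 2 μM kinase in 100 mM potassium phosphate pH 7.5, 150 mM NaCl, 10% glycerol, 5 × SYPRO Orange, plus compound in DMSO. Fluorescence was read from 25°C to 95°C at 0.05°C/s. Melting temperatures came from Boltzmann fits, and the shift is the triplicate mean relative to protein with DMSO alone.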

[2] = test system: LOC_OS01G02750-cb003
Procedure, shortened: as §1

[3] = test system: LOC_OS01G10900-cb004
Procedure, shortened: as §1

[4] = test system: LOC_OS01G13800-cb001
Procedure, shortened: as §1

[5] = test system: LOC_OS01G14860-cb001
Procedure, shortened: as §1

[6] = test system: LOC_OS01G21960-cb002
Procedure, shortened: as §1

[7] = test system: LOC_OS01G39600-cb002
Procedure, shortened: as §1

[8] = test system: LOC_OS01G48390-cb002
Procedure, shortened: as §1

[9] = test system: LOC_OS01G51400-cb002
Procedure, shortened: as §1

[10] = test system: T1, LOC_OS01G52050-cb004
T1 sequence (whole entry): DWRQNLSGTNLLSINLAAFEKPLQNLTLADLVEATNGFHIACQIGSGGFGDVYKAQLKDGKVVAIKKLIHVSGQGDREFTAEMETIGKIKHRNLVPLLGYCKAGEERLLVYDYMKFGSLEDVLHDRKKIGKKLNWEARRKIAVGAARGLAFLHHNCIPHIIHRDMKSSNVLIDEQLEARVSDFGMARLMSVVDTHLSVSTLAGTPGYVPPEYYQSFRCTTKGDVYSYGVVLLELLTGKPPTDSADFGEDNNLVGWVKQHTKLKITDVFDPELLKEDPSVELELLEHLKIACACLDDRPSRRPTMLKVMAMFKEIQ
Procedure, shortened: as §1

[11] = test system: LOC_OS01G57100-cb003
Procedure, shortened: as §1

[12] = test system: LOC_OS01G60330-cb001
Procedure, shortened: as §1

[13] = test system: LOC_OS01G60700-cb002
Procedure, shortened: as §1

[14] = test system: LOC_OS01G63280-cb003
Procedure, shortened: as §1

[15] = test system: LOC_OS01G67340-cb003
Procedure, shortened: as §1

[16] = test system: LOC_OS01G70970-cb002
Procedure, shortened: as §1

[17] = test system: LOC_OS02G07810-cb001
Procedure, shortened: as §1

[18] = test system: LOC_OS02G08530-cb003
Procedure, shortened: as §1

[19] = test system: LOC_OS02G14120-cb001
Procedure, shortened: as §1

[20] = test system: LOC_OS02G17970-cb001
Procedure, shortened: as §1

Row | SMILES | thermal shift delta Tm [1] | thermal shift delta Tm [2] | thermal shift delta Tm [3] | thermal shift delta Tm [4] | thermal shift delta Tm [5] | thermal shift delta Tm [6] | thermal shift delta Tm [7] | thermal shift delta Tm [8] | thermal shift delta Tm [9] | thermal shift delta Tm [10] | thermal shift delta Tm [11] | thermal shift delta Tm [12] | thermal shift delta Tm [13] | thermal shift delta Tm [14] | thermal shift delta Tm [15] | thermal shift delta Tm [16] | thermal shift delta Tm [17] | thermal shift delta Tm [18] | thermal shift delta Tm [19] | thermal shift delta Tm [20]
1 | C#Cc1cccc(Nc2ncnc3cc(OCCOC)c(OCCO)cc23)c1 | 1.63 °C | 0.85 °C | 1.08 °C | 0.74 °C | 0.28 °C | 0.99 °C | 2.63 °C | 2.12 °C | 0.19 °C | 1.63 °C | 0.15 °C | 0.3 °C | 0.24 °C | -0.13 °C | -0.22 °C | 0.5 °C | 1.32 °C | 1.16 °C | 4.33 °C | -0.01 °C
2 | Nc1ccc(C(=O)Nc2cccc(-c3nc(N4CCOCC4)c4oc5ncccc5c4n3)c2)cn1 | 1.9 °C | 1.58 °C | 1.27 °C | 0.49 °C | 0.58 °C | 0.56 °C | 0.13 °C | 0.28 °C | 0.29 °C | 0.45 °C | 1.26 °C | 1.1 °C | 1.16 °C | -0.04 °C | -0.15 °C | 0.23 °C | 0.77 °C | 1.1 °C | 0.34 °C | 0.35 °C
3 | N#Cc1cccc(-c2c[nH]c3ncnc(N4CCOCC4)c23)c1 | 0.72 °C | 2.58 °C | 0.72 °C | 0.32 °C | 1.47 °C | 1 °C | 1.94 °C | 0.73 °C | 0.58 °C | 1.08 °C | 1.38 °C | 0.98 °C | 0.99 °C | 4.38 °C | 1.62 °C | 0.07 °C | 0.61 °C | 2.7 °C | 3.85 °C | 0.73 °C
4 | CCCS(=O)(=O)Nc1ccc(F)c(C(=O)c2c[nH]c3ncc(Cl)cc23)c1F | 2.48 °C | 2.88 °C | 1.45 °C | -0.05 °C | 0.85 °C | 0.52 °C | 2.73 °C | 3.29 °C | 0.32 °C | 1.3 °C | 0.54 °C | 2.26 °C | 1.16 °C | 5.8 °C | -0.05 °C | 2.74 °C | 1.49 °C | 0.84 °C | 1.51 °C | 0.28 °C
5 | C=C[C@@](C)(/C=C/c1ccc(O)cc1)CCC=C(C)C [Bakuchiol] | 1 °C | 1.1 °C | 1.06 °C | 0.03 °C | 0.91 °C | 0.52 °C | 0.57 °C | 0.85 °C | 0.52 °C | 3.47 °C | -0.4 °C | 0.36 °C | 0.05 °C | 0.51 °C | -0.02 °C | 0.49 °C | -0.84 °C | 0.6 °C | 0.29 °C | 0.27 °C
6 | CN1CCC(Nc2nc(Nc3ccc(Oc4ccccc4)cc3)c3c(=O)[nH]cc(Br)c3n2)CC1 | 1.56 °C | 2.82 °C | 0.27 °C | 0.59 °C | 2.99 °C | 2.71 °C | 0.76 °C | 2.51 °C | 0.72 °C | 4.93 °C | 1.9 °C | 3.13 °C | 1.69 °C | 0.86 °C | 1.7 °C | 3.58 °C | 0.79 °C | 3.25 °C | 3.98 °C | 0.52 °C
7 | COc1ncc(-c2cc(-c3ncc(CN4C[C@@H](C)O[C@@H](C)C4)o3)c3cn[nH]c3c2)cc1NS(C)(=O)=O | 0.55 °C | 3.05 °C | -0.41 °C | -0.09 °C | -0.11 °C | 0.43 °C | 0.15 °C | 0.01 °C | 0.34 °C | -0.19 °C | 1.25 °C | 1.42 °C | 1.12 °C | 0.17 °C | 1.4 °C | 0.12 °C | 0.69 °C | 0.78 °C | -0.2 °C | 0.21 °C
8 | O=c1c(O)c(-c2ccc(O)c(O)c2)oc2cc(O)cc(O)c12 [Quercetin] | 3.05 °C | 7.25 °C | 1.68 °C | 1.97 °C | 3.55 °C | 3.4 °C | 6.51 °C | 2.95 °C | 1.5 °C | 6.25 °C | 2.71 °C | 8.09 °C | 0.35 °C | 10.7 °C | 5.98 °C | 2.14 °C | 2.05 °C | 2.33 °C | 3.39 °C | 1.77 °C
9 | Cc1cc(Nc2cc(N)ncn2)c(=O)n2c1C(=O)NC21CCCCC1 | 0.09 °C | 0.56 °C | 3.66 °C | -0.03 °C | 1.91 °C | 0.49 °C | -0.58 °C | -0.04 °C | 0.24 °C | -0.14 °C | 1.68 °C | 0.51 °C | -0.25 °C | -0.02 °C | 0.19 °C | 0.38 °C | -1.2 °C | 0.72 °C | 2.1 °C | -0.32 °C
10 | CN(C)Cc1cccc(N/C(=C2\C(=O)Nc3cc(C(N)=O)ccc32)c2ccccc2)c1 | -0.11 °C | 0.69 °C | 1.98 °C | -0.09 °C | 0.65 °C | 0.45 °C | 0.07 °C | 0.48 °C | 0.08 °C | 0.86 °C | 0.28 °C | 1.3 °C | 0.57 °C | 0.43 °C | 0.19 °C | 0.87 °C | 0.75 °C | 1.55 °C | 1.2 °C | 0.67 °C
11 | CN1C(=O)[C@@H](NC(=O)c2n[nH]c(Cc3ccccc3)n2)COc2ccccc21 | 0.8 °C | 1.65 °C | 0.07 °C | 0.83 °C | 0.52 °C | 0.05 °C | 0.62 °C | 0.43 °C | 0.45 °C | 2.47 °C | 0.85 °C | 0.1 °C | 0.2 °C | 0.29 °C | 0.17 °C | 0.41 °C | -0.03 °C | 0.55 °C | 0.71 °C | 0.62 °C
12 | C[C@H](Nc1ncnc2[nH]cnc12)c1cc2ccc(F)cc2nc1-c1ccccn1 | 0.51 °C | 2.1 °C | 0.26 °C | 0.16 °C | 0.16 °C | 0.92 °C | -0.54 °C | 0.94 °C | 0.64 °C | 0.37 °C | 2.29 °C | 1.36 °C | 2.33 °C | 0.52 °C | 0.95 °C | 0.17 °C | 0.74 °C | 0.28 °C | 0.28 °C | 0.95 °C
13 | N#C/C(=C\c1ccc(O)c(O)c1)C(=O)NCc1ccccc1 [AG-490 (Tyrphostin B42)] | 2.63 °C | 17.9 °C | 0.93 °C | 1.74 °C | 1.27 °C | 1.78 °C | -0.2 °C | 1.08 °C | 0.47 °C | 0.46 °C | 0.3 °C | 0.46 °C | 1.9 °C | 0.34 °C | 0.38 °C | 0.32 °C | 1.89 °C | 0.84 °C | -0.01 °C | 1.7 °C
